Rows were chosen to be rich in hits. Some 10% of all compounds tested hit in one or more screens of this group.
G9a inh – blocks human histone lysine methyltransferase G9a; actives 8.8% (n = 350,000); Potency, µM (series often up to 102 µM), for the others: at the highest dose activity, negative = inhibition, actives largely listed as inhibitors; Q96KQ7; G9a H3K9 monomethylation, AlphaScreen, 2 h; further: on the % scale 0 is the no-effect control and ±100 the full control effect; nearly all actives have a fitted effect of over 75% in size
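Readings reflect AlphaScreen signal from monomethyl-H3K9 antibody detection. HMT at 20 nM; substrate b-H3K9 500 nM; cofactor SAM 20 uM; 2 h RT reaction; compounds tested as titrations in qHTS with 15 min preincubation.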
L3MBTL1 block – blocks human L3MBTL1. Q9Y468. actives 0.66% (n = 230,000). AlphaScreen L3MBTL1–H3K9me1 peptide binding. AID 485360. Potency, µM (doses to about 57.1 µM), inactives show top-dose activity, negative = inhibition, usual class: inhibitors; further: on the % scale 0 is the no-effect control and ±100 the full control effect; nearly all actives have a fitted effect of over 60% in size
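Read-out is AlphaScreen signal from streptavidin donor and nickel chelate acceptor beads (10 ug/mL final each) bridging L3MBTL1 (50 nM) and biotinylated K9-monomethylated H3(1-15) peptide (75 nM), after 30 min compound exposure at room temperature.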
HP1b chromo inh – inhibitors of HP1-beta chromodomain binding to methylated histone tails | actives 0.56% (n = 390,000) | Potency, µM (highest dose often 114 µM), for the others: top-dose activity change, negative = inhibition, usual class: inhibitors | AID 540317 | AlphaScreen HP1-beta / biotin-H3K9me3 peptide binding; further: nearly all actives have a fitted effect of over 70% in size
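AlphaScreen: HP1-beta (50 nM) preformed 30 min with biotin-H3(1-18)K9me3 peptide (50 nM) in PBS pH 7.4, 0.01% Tween-20. Compound added for 30 min at RT, then streptavidin donor/nickel chelate acceptor beads (10 ug/mL) for 30 min.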
GLS inh – blocks human kidney-isoform glutaminase activity | O94925 | GLS enzymatic activity, qHTS titration | Potency, µM (series often up to 45.5 µM), for the others: at the top dose activity change, negative = inhibition, hits mostly inhibitors | actives 0.21% (n = 410,000); further: on the % scale 0 is the no-effect control and ±100 the full control effect
Target sequence (O94925 whole entry, looked up, canonical isoform): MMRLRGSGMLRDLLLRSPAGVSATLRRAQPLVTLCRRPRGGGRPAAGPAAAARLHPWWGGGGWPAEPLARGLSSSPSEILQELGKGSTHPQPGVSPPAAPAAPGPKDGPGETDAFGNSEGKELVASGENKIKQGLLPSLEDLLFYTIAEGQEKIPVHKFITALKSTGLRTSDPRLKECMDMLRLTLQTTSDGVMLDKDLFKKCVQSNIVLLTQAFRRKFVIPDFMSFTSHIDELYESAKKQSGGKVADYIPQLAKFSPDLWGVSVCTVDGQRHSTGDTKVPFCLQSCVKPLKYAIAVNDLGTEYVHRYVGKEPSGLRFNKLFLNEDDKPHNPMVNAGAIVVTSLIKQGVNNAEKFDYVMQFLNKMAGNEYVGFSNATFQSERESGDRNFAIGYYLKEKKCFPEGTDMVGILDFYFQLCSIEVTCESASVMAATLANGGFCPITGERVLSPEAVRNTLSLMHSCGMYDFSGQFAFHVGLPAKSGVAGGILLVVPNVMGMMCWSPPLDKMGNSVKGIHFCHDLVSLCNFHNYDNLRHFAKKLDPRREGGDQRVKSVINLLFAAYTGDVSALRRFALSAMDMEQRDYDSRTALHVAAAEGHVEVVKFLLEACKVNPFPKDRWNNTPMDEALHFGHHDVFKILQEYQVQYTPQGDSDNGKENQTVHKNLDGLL
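Glutamate formation by hKGA was monitored fluorometrically using coupled glutamate oxidase, HRP and Amplex Red. Substrate was added as 1 mM L-glutamine solution; incubation was 30 min at RT after an initial read.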
JMJD2A Tudor inh – blocks the human JMJD2A Tudor domain; AlphaScreen JMJD2A-Tudor / H3K4me3 peptide binding; Potency, µM (highest dose often 114 µM), for the others: top-dose activity change, negative = inhibition, most hits filed as inhibitors; actives 4.4% (n = 390,000); AID 504339; further: on the % scale 0 is the no-effect control and ±100 the full control effect; nearly all actives have a fitted effect of over 50% in size
BAZ2B block – blocks human BAZ2B; AlphaScreen BAZ2B-H3K14Ac peptide displacement; AID 504333; actives 4.4% (n = 360,000); Potency, µM (titrated, usually from 114 µM), for the others: at the highest dose activity change, negative = inhibition, actives largely listed as inhibitors; further: on the % scale 0 is the no-effect control and ±100 the full control effect; nearly all actives have a fitted effect of over 60% in size
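BAZ2B 50 nM plus b-H3(5-23)K14Ac 50 nM, PBS pH 7.4/0.01% Tween-20, 30 min RT; compound added (max 110 uM), 30 min RT; streptavidin donor/Ni-chelate acceptor beads 10 ug/mL final, 20 min dark; AlphaScreen read.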
* marks the source's active call; other numbers are inactive results; u = inconclusive; x = no result given; [ ] = another dose, or the depositor's remark. The call rests on the fitted dose curve; in most records, active means well fitted curve in the direction sought with a large enough effect; inconclusive means small, poorly fitted or top-dose-only effect, or another doubt; inactive means no such curve, though single readings can be large; an effect the other way counts as inactive or inconclusive. Potency means the concentration at half of the fitted maximal effect.

SMILES	G9a inh	L3MBTL1 block	HP1b chromo inh	GLS inh	JMJD2A Tudor inh	BAZ2B block
CCN(CC)C(=O)C1CCCN(Cc2sccc2C)C1 (stereo not given)	31.6µM*	x	u	7.7%	3.55µM*	28.2µM*
CN(C)S(=O)(=O)c1ccc2c(c1)N(CC(=O)NCc1ccccc1)C(=O)C1CCCCN21 (stereo not given)	5.1%[59 µM]	x	26.9%[57 µM]	1.6%	-13.4%	-1.3%
CN(C(=O)Nc1ccccc1)C1CCS(=O)(=O)C1 (stereo not given)	16.3%[59 µM]	5.9%	25.0%	-1.4%	11.2%	0.6%
CN1CCN(c2nc3c(c(=O)[nH]c(=O)n3C)n2CCCSc2nnnn2-c2ccccc2)CC1	25.1µM*	1.3%	23.7%	-6.3%	-9.0%	-16.1%
O=C1CC(N2CCN(c3ccccc3Cl)CC2)C(=O)N1c1ccc(F)cc1 (stereo not given)	50.1µM*	3.7%	15.7%	4.4%	-12.2%	-2.9%
Cc1ccc(-n2nc(C)c(NC(=O)CCl)c2C)cc1C	-4.2%	-2.5%	23.0%	0.1%	6.8%	3.3%
Cc1cccc(Cn2c(=O)n(CCC(=O)NCc3ccc4c(c3)OCO4)c(=O)c3sccc32)c1	4.2%[59 µM]	x	43.7%	2.7%	-0.7%	4.7%
CCc1nnc(NS(=O)(=O)c2ccc(NC(=S)NC(=O)/C=C/c3ccc(C(C)C)cc3)cc2)s1	17.8%[0.501 µM]	-0.2%	u	20.4%	56.2µM*	50.1µM*
CCc1ccc(Nc2nc3ccccc3c(=O)s2)cc1	-4.7%[59 µM]	1.4%	38.9%	5.4%	-0.7%	-2.0%
O=C(N/N=C/c1ccc(N2CCCCC2)o1)C(O)(c1ccccc1)c1ccccc1	12.6µM*	-8.6%	x	x	x	-27.7%
COc1cc(-c2nnc(-c3cc(OC)c(OC)c(OC)c3)o2)cc(OC)c1OC	-12.0%[59 µM]	u	40.9%	-1.5%	-6.1%	-3.5%
CC(C)c1ccc(NC(=S)NNC(=O)c2cccnc2)cc1	31.6µM*	-2.8%	13.6%	11.3%	-24.2%	2.0%
COc1ccc(C(C)=O)cc1COC(=O)CSCC(=O)Nc1ccc(C)cc1	1.4%[0.501 µM]	3.4%	26.2%	0.0%	-7.5%	79.4µM*
COc1ccc(Cl)cc1NC(=O)c1ncn(-c2ccccc2)n1	0.7%[59 µM]	x	28.9%	-15.1%	-20.2%	4.3%
COc1ccc(C(=O)NC(=S)NNC(=O)c2ccc(O)cc2)cc1[N+](=O)[O-]	31.6µM*	x	6.1%	-14.0%	-18.4%	5.8%
CCCCC[C@H](O)C/C=C1/C(=O)C=C[C@@H]1C/C=C\CCCC(=O)O	-15.6%[59 µM]	x	x	x	x	x
COc1ccc(N2CCN(C(c3cccs3)C(C)NC(=O)C(=O)N3CCCCC3)CC2)cc1 (stereo not given)	50.1µM*	x	0.9%	31.0%	-30.6%	-35.3%
COc1ccc(CN2CCOCC2)cc1	12.0%	x	26.9%	12.9%	-13.0%	u
Cc1cc(SCC(=O)Nc2ccc(C(F)(F)F)cc2)nc(=O)[nH]1	-1.4%[59 µM]	x	-2.5%	-0.8%	-6.2%	0.2%
CCCN1C(=O)C(O)(CC(=O)c2cccc(OC)c2)c2ccccc21 (stereo not given)	-39.4%[12.7 µM]	x	-39.0%	11.7%	u	56.2µM*
COc1ccc(NC(=O)c2ccc(-c3ccc(-c4noc(C)n4)cc3C)cc2)cc1N1CCN(C)CC1	25.1µM*	-17.9%	u	20.4%	44.7µM*	35.5µM*
COc1ccc2[nH]cc(CCN=C(NC(=O)c3ccccc3F)Nc3nc(C)cc(C)n3)c2c1	20.1%[59 µM]	x	56.8%	3.6%	-27.2%	4.4%
Cc1cc2oc(=O)cc(CN3CCCCC3C)c2cc1C (stereo not given)	50.1µM*	x	-7.8%	-13.0%	-13.3%	1.1%
O=C(O)C1CSC2(CCN(Cc3ccccc3)CC2)N1 (stereo not given)	7.08µM*	43.4%	u	-1.0%	10µM*	56.2µM*
COc1ccc(NS(=O)(=O)c2cc([N+](=O)[O-])ccc2N/N=C/c2c(C)[nH]c3ccccc23)cc1	x	x	-20.3%	4.3%	-26.0%	x
CCN1CCN(c2ccc(S(=O)(=O)N3CCCCC3)cc2NC(=O)c2cccc(OC(F)F)c2)CC1	12.6µM*	-5.0%	15.1%	-2.5%	-22.8%	1.5%
CCOC(=O)c1cc2c(=O)n3ccccc3nc2n(CCCOC)c1=NC(=O)c1c(-c2ccccc2Cl)noc1C	-5.3%[59 µM]	x	26.8%	-6.0%	-7.8%	12.9%
O=C(CCNc1cccc(F)c1)c1cc2ccccc2o1	10µM*	u	37.1%	18.5%	-23.2%	13.2%
